Assay results from PubChem BioAssay (NCATS).
Records with an inconclusive call do not appear. Calls of active or inactive are those of the source. Unless noted, calls come from the whole dose curve; as a rule, active = well fitted curve in the direction sought with a large enough effect; inconclusive = small, poorly fitted or top-dose-only effect, or another doubt; inactive = no such curve, though single readings can be large; an effect the other way counts as inactive or inconclusive.

What was measured:
[1] = target: Lysosomal acid glucosylceramidase (Homo sapiens) (UniProt P04062); assay: Glucocerebrosidase-p2 (AID 348; in the data active = potency below about 10 µM; note: potency is the fitted concentration of half-maximal effect); conditions: purified GBA, blue fluorogenic substrate, 40 min
Chain of Lysosomal acid glucosylceramidase (Homo sapiens) (P04062 whole entry, looked up): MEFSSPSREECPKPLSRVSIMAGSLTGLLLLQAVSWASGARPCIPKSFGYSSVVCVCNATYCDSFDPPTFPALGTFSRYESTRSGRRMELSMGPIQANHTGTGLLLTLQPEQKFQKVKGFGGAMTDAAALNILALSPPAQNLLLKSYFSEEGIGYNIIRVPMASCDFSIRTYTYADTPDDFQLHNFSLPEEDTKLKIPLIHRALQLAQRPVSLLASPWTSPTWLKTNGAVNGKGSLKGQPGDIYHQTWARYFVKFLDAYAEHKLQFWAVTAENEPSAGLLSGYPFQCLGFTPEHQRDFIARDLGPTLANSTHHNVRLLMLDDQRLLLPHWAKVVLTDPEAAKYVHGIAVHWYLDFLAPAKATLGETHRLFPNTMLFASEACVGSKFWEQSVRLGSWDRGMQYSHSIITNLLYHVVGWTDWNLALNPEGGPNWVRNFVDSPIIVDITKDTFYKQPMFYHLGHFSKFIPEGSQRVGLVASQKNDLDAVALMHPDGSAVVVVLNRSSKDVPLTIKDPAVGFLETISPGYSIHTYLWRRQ
Summary of the method: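 Compounds titrated from 0.6 nM upwards against 0.2 nM enzyme in pH 5.9 citric acid/KH2PO4, taurocholate, tween-20; blue fluorogenic substrate 80 uM, 40 min room temperature, stopped and read Ex 365/Em 440 for AC50.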

[2] = Stat Signaling Pathway (AID 446; active = well fitted curve in either direction with a large enough effect, not every such curve was filed as active;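 note: ME-180 cervical cancer cells given 40 pM IL-6 alongside compound; SIE-controlled beta-lactamase reporter measured as 460/530 nm FRET emission ratio; % is set by controls: 0 for no effect and ±100 for the full control effect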); conditions: ME-180 SIE beta-lactamase reporter, IL-6 stimulated, 5 h; at 7.69 µM (top of the series) unless noted
Summary of the method: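 ME-180 SIE-bla cells; overnight plating; cpd + IL-6 40 pM, 5 h, 37 C; LiveBLAzer 2.5 h RT; 460/530 nm emission ratio. Normalized to 300 pM IL-6 and 125 nM JAK inhibitor controls.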

[3] = target: Mitogen-activated protein kinase 10 (Mus musculus) (UniProt Q61831); assay: JNK3 AlphaScreen Assay (AID 530; active = well fitted curve in either direction with a large enough effect, not every such curve was filed as active;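 note: kinase came from lysate of stimulated human HepG2 cells; signal reports phosphorylation of biotinylated GST-cJun 1-79 at Ser73 with 10 µM ATP; % is set by controls: 0 for no effect and ±100 for the full control effect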); conditions: JNK3 lysate, c-Jun phosphorylation; series mostly up to 57.1 µM
Summary of the method: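 JNK3 came from HepG2 lysates pre-activated with IL-1beta and TNF-alpha and phosphorylated biotinylated GST-cJun (1-79) at 10 uM ATP, pH 7.6, room temperature. Compounds were titrated. AlphaScreen signal used anti-phospho-cJun (Ser73) antibody.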

[4] = target: ATP-dependent 6-phosphofructokinase (Trypanosoma brucei brucei) (UniProt O15648); assay: qHTS Assay to Find Inhibitors of T. brucei phosphofructokinase: hit validation (AID 492961);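 note: luminescence reports ADP formed as PFK phosphorylates fructose-6-phosphate with ATP; % is set by controls: 0 for no effect and ±100 for the full control effect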; conditions: T. brucei PFK, ADP-Glo luminescence; series mostly up to 51.4 µM
Chain of ATP-dependent 6-phosphofructokinase (Trypanosoma brucei brucei) (O15648 whole entry, looked up): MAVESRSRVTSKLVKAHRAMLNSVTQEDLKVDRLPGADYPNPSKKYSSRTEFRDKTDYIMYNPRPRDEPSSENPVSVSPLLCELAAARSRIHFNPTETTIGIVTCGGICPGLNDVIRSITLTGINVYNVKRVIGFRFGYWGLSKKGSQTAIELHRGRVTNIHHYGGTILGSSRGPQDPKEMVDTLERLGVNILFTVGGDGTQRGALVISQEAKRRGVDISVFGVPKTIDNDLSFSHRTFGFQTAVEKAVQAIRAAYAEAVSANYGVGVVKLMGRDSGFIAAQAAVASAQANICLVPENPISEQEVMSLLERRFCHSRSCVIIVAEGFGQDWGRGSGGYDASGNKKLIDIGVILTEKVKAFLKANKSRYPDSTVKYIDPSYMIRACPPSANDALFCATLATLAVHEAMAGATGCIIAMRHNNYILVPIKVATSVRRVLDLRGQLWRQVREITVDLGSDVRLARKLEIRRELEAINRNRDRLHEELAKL
Summary of the method: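 PFK 1.25 nM, F6P 0.5 mM, ATP 0.1 mM, MgCl2 5 mM, 0.1 M TEA pH 8.0, Tween20 0.01%, BSA 0.1%; 45 min RT. ADP-Glo two-step detection, luminescence. qHTS titration; curve fitting with curve-class categorization.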

[5] = target: Ubiquitin carboxyl-terminal hydrolase 1 (Homo sapiens) (UniProt O94782); assay: Inhibitors of USP1/UAF1: Pilot qHTS (AID 504865); conditions: purified USP1/UAF1, Ub-rhodamine cleavage fluorescence; series mostly up to 114 µM;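 note: rhodamine fluorescence freed from ubiquitin-rhodamine substrate followed over time; top concentration of the series differs between compounds; % is set by controls: 0 for no effect and ±100 for the full control effect; nearly all actives have a fitted effect of over 35% in size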
Chain of Ubiquitin carboxyl-terminal hydrolase 1 (Homo sapiens) (O94782 whole entry, looked up): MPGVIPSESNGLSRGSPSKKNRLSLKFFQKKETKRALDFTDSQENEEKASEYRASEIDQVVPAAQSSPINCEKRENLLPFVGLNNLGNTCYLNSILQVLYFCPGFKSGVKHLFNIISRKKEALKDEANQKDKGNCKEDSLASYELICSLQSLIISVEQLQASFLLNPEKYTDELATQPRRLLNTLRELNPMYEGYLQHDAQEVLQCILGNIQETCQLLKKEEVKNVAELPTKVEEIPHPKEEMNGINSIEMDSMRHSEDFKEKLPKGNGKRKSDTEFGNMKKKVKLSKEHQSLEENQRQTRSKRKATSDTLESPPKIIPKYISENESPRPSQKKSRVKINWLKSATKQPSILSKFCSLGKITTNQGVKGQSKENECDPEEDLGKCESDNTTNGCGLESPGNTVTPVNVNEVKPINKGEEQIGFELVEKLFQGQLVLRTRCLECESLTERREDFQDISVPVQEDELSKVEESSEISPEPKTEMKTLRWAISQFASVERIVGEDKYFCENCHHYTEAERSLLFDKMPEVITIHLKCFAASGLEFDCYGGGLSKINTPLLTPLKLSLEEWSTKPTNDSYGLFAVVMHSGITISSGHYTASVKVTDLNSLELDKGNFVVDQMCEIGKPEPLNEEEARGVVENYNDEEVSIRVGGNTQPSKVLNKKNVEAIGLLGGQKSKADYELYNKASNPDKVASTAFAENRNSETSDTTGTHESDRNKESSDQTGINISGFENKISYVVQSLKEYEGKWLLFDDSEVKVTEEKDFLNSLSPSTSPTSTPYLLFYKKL
Summary of the method: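 1nM USP1/UAF1 + cpd, 15 min RT; start w/ Ub-Rho 150nM final; kinetic FL 480/540 nm, 6 reads q60 s. Buffer 50mM HEPES pH 7.8, 0.5mM EDTA, 1mM TCEP, 0.01% Tween-20, 0.1 mg/ml BSA.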

[6] = target: Luciferin 4-monooxygenase (Photinus pyralis) (UniProt P08659); assay: Biochemical firefly luciferase enzyme assay for NPC (AID 624030);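 note: purified P. pyralis luciferase at 10 nM with luciferin and ATP substrate; 0% = DMSO and -100% = full luciferase inhibition by PTC124 control; nearly all actives have a fitted effect of over 70% in size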; conditions: purified P. pyralis luciferase, luminescence, 5 min; series mostly up to 58.6 µM
Chain of Luciferin 4-monooxygenase (Photinus pyralis) (P08659 whole entry, looked up): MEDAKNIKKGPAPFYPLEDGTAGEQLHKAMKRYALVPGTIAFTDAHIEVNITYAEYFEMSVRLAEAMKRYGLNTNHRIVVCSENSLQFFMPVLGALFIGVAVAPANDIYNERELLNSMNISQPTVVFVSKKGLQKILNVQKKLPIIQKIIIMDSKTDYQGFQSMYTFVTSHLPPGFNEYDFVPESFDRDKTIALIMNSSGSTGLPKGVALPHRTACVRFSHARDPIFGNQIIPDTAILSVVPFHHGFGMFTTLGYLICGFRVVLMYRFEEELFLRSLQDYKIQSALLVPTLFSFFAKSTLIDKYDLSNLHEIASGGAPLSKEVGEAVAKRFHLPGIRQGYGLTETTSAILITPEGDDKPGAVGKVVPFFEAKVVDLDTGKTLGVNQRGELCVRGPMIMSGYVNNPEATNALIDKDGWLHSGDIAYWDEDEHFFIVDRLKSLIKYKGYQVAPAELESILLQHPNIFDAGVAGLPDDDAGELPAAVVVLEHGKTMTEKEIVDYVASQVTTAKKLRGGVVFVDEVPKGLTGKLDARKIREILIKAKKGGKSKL
Summary of the method: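 Counter-screen for direct inhibition of the luciferase enzyme by approved-drug library compounds, run at 10 nM enzyme in 50 mM Tris acetate (final). Luminescence was read within 5 min of enzyme-buffer addition and normalized to PTC124 versus DMSO (0%).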

[7] = S16 Schwann cell viability assay (CellTiter-Glo assay) (AID 624031); conditions: S16 rat Schwann cells viability, 24 h; series mostly up to 57.5 µM;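 note: cellular ATP luminescence as a viability measure; plate controls were DMSO-treated cells for no effect and cell-free wells for full effect; nearly all actives have a fitted effect of over 70% in size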
Summary of the method: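 This viability control uses native rat S16 Schwann cells grown in DMEM plus 10% FBS. After a 24 h compound treatment at 37 °C, CellTiter-Glo luminescence reports ATP content, scaled against DMSO-treated and cell-free wells.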

[8] = S16 Schwann cell PMP22 intronic element beta-lactamase assay (AID 624044; calls by dose curve;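 note: 0% = DMSO and -100% = potassium clavulanate positive control; nearly all actives have a fitted effect of over 15% in size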); conditions: S16 rat Schwann cells, PMP22 element beta-lactamase FRET, 24 h; series mostly up to 38.3 µM
Summary of the method: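 Rat S16 Schwann cells with beta-Lac driven by a PMP22 intronic element, compound-treated 24 h at 37 °C. LiveBLAzer FRET B/G read: 460 nm normalized to potassium clavulanate vs DMSO; 535 nm FRET as viability; concentration-effect curves classified.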

[9] = qHTS profiling for inhibitors of Plasmodium falciparum proliferation (AID 504749);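 note: 0% = DMSO vehicle and full inhibition = artemisinin control; nearly all actives have a fitted effect of over 60% in size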; conditions: P. falciparum in erythrocytes, SYBR Green DNA, 72 h, at 28.7 µM (top of the series)
Summary of the method: (§1)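 P. falciparum-infected erythrocytes (0.3% parasitemia, 2.5% hematocrit final) were exposed to compounds for 72 h at 37 C in 5% CO2, then lysed with SYBR Green buffer overnight at room temperature; parasite DNA fluorescence was normalized to artemisinin and DMSO controls.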

[10] = tested on: 3D7; assay: as above; conditions: P. falciparum in erythrocytes, SYBR Green DNA, 72 h; series mostly up to 28.7 µM
Summary of the method: as §1

[11] = tested on: 7G8; assay: as above; conditions: P. falciparum in erythrocytes, SYBR Green DNA, 72 h; series mostly up to 28.7 µM
Summary of the method: as §1

[12] = tested on: AA1029; assay: as above; conditions: P. falciparum in erythrocytes, SYBR Green DNA, 72 h; series mostly up to 28.7 µM
Summary of the method: as §1

[13] = tested on: AS120; assay: as above; conditions: P. falciparum in erythrocytes, SYBR Green DNA, 72 h; series mostly up to 28.7 µM
Summary of the method: as §1

[14] = tested on: ATS189; assay: as above; conditions: P. falciparum in erythrocytes, SYBR Green DNA, 72 h; series mostly up to 28.7 µM
Summary of the method: as §1

[15] = tested on: ATS95; assay: as above; conditions: P. falciparum in erythrocytes, SYBR Green DNA, 72 h; series mostly up to 28.7 µM
Summary of the method: as §1

[16] = tested on: C2A; assay: as above; conditions: P. falciparum in erythrocytes, SYBR Green DNA, 72 h; series mostly up to 28.7 µM
Summary of the method: as §1

[17] = tested on: CP185; assay: as above; conditions: P. falciparum in erythrocytes, SYBR Green DNA, 72 h; series mostly up to 28.7 µM
Summary of the method: as §1

[18] = tested on: CP191; assay: as above; conditions: P. falciparum in erythrocytes, SYBR Green DNA, 72 h; series mostly up to 28.7 µM
Summary of the method: as §1

[19] = tested on: CP192; assay: as above; conditions: P. falciparum in erythrocytes, SYBR Green DNA, 72 h; series mostly up to 28.7 µM
Summary of the method: as §1

[20] = tested on: CP201; assay: as above; conditions: P. falciparum in erythrocytes, SYBR Green DNA, 72 h; series mostly up to 28.7 µM
Summary of the method: as §1

[21] = tested on: CP203; assay: as above; conditions: P. falciparum in erythrocytes, SYBR Green DNA, 72 h; series mostly up to 28.7 µM
Summary of the method: as §1

[22] = tested on: CP211; assay: as above; conditions: P. falciparum in erythrocytes, SYBR Green DNA, 72 h; series mostly up to 28.7 µM
Summary of the method: as §1

[23] = tested on: CP215; assay: as above; conditions: P. falciparum in erythrocytes, SYBR Green DNA, 72 h; series mostly up to 28.7 µM
Summary of the method: as §1

[24] = tested on: CP217; assay: as above; conditions: P. falciparum in erythrocytes, SYBR Green DNA, 72 h; series mostly up to 28.7 µM
Summary of the method: as §1

[25] = tested on: CP237; assay: as above; conditions: P. falciparum in erythrocytes, SYBR Green DNA, 72 h; series mostly up to 28.7 µM
Summary of the method: as §1

[26] = tested on: CP238; assay: as above; conditions: P. falciparum in erythrocytes, SYBR Green DNA, 72 h; series mostly up to 28.7 µM
Summary of the method: as §1

[27] = tested on: CP247; assay: as above; conditions: P. falciparum in erythrocytes, SYBR Green DNA, 72 h; series mostly up to 28.7 µM
Summary of the method: as §1

[28] = tested on: CP250; assay: as above; conditions: P. falciparum in erythrocytes, SYBR Green DNA, 72 h; series mostly up to 28.7 µM
Summary of the method: as §1

[29] = tested on: CP252; assay: as above; conditions: P. falciparum in erythrocytes, SYBR Green DNA, 72 h; series mostly up to 28.7 µM
Summary of the method: as §1

[30] = tested on: CP256; assay: as above; conditions: P. falciparum in erythrocytes, SYBR Green DNA, 72 h; series mostly up to 28.7 µM
Summary of the method: as §1

[31] = tested on: CP260; assay: as above; conditions: P. falciparum in erythrocytes, SYBR Green DNA, 72 h; series mostly up to 28.7 µM
Summary of the method: as §1

C[C@@H]1O[C@@H](O[C@H]2C[C@@H](O)[C@@]3(CO)[C@H]4[C@H](O)C[C@]5(C)[C@@H](C6=CC(=O)OC6)CC[C@]5(O)[C@H]4CC[C@@]3(O)C2)[C@@H](O)[C@H](O)[C@H]1O
inactive: Potency [1] > 11.4 µM | activity, negative = inhibition [2] -4.36% | activity change, negative = inhibition [3] -1.14% [at 11.4 µM] | outcome [4] | Potency [5] | outcome [6] | outcome [7] | outcome [8] | activity, negative = inhibition ([9]; parasite line A) -4.19% | activity, negative = inhibition ([9]; parasite line B) 10.7% | Potency [10] | Potency [11] | Potency [12] | Potency [13] | Potency [14] | Potency [15] | Potency [16] | Potency [17] | Potency [18] | Potency [19] | Potency [20] | Potency [21] | Potency [22] | Potency [23] | Potency [24] | Potency [25] | Potency [26] | Potency [27] | Potency [28] | Potency [29] | Potency [30] | Potency [31]
